Percent Effect data for 20 compounds are collected here from ChEMBL document CHEMBL3988442, “University of Dundee, Small-Polar-MMV Screening Library” (2021).

Structures are written as SMILES.

In the assay the target is T1, Aspartate--tRNA(Asp/Asn) ligase (Mycobacterium tuberculosis (strain ATCC 25618 / H37Rv)) (UniProt P9WFW3).
T1 sequence (whole entry): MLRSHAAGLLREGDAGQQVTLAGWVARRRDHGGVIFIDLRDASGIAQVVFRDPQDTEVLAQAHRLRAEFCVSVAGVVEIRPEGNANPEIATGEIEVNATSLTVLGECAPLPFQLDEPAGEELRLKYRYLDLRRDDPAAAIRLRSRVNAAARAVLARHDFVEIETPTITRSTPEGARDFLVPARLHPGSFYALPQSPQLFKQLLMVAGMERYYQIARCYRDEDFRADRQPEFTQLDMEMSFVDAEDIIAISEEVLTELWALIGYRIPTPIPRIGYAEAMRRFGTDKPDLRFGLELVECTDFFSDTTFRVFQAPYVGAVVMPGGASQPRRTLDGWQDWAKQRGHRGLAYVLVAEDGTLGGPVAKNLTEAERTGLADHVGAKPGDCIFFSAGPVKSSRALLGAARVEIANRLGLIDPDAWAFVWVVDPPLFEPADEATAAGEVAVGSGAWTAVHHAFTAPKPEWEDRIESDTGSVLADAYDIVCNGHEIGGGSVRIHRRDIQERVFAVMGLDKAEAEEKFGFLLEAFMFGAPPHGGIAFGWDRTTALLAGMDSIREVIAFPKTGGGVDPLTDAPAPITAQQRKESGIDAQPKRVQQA
Briefly: Assay for Asp RNA synthetase-1 from Mycobacterium tuberculosis. It counts as functional. Further details: scale not given: in the data most compounds retested in dose-response had high values. Particulars: 30 µM.
On to `Cc1cn(-c2ccccc2)nc1NS(=O)(=O)c1cc(C(=O)O)cs1`, for which the Percent Effect came to 5.52%.

Consider `CCCn1ccc2ccc(NC(=O)N(C)CCOC)cc21`, for which the Percent Effect is -4.94%.

As to `CC(C)CN1CCCC2(CCN(C(=O)c3cnccn3)C2)C1` (stereo not given), the Percent Effect turned out to be 1.03%.

Take `Clc1ccc2cccnc2c1CN1CCCC1Cn1cncn1` (stereo not given): the Percent Effect is -0.524%.

Regarding `Cc1nc([C@@H]2C[C@@H]3CCN(C(=O)c4occc4C)C[C@H]3O2)no1`, the Percent Effect was found to be 10.9%.

Consider `Cc1cnn(CC2CCCCN2Cc2nnc(-c3ccco3)o2)c1` (stereo not given), for which the Percent Effect turned out to be 11.6%.

For `Cc1cc(N2CCN(Cc3ccccc3)CC(O)C2)cc(C)n1` (stereo not given), the Percent Effect was -5.25%.

With `CNc1nc2c(s1)C(c1c(F)cccc1Cl)CC(=O)N2` (stereo not given), the Percent Effect stood at 61.3%.

For `Cn1cc(CN2CCCC23CCN(C(=O)c2cccn2C)CC3)cn1`, the Percent Effect is -4.47%.

On to `Cn1cnc(S(=O)(=O)NCCN2CCCCCC2=O)c1Cl`, for which the Percent Effect was -1.7%.

As for `Cc1nc(C)n(CC2CN(c3nnc(C)c(C)c3C#N)CCO2)n1` (stereo not given), the Percent Effect was -1.7%.

Turning to `O=C(CCNc1ncccn1)N1CCCC(n2ccnc2)C1` (stereo not given), the Percent Effect is 1.03%.

For the compound `CC(C(=O)N1CCN(c2cnccn2)CC1)n1cncn1` (stereo not given), the Percent Effect was determined as 2.72%.

As to `Cn1cc(N2CCCC(NCc3cccc4c3OCCCO4)C2)cn1` (stereo not given), the Percent Effect came to 2.49%.

Turning to `COc1ccc(NC(=O)N2CCCC2c2ccco2)cc1OC` (stereo not given), the Percent Effect is 1.24%.

`Cc1ccc(S(=O)(=O)N2C[C@@H]3C[C@@H](NC(=O)C(C)(C)C)[C@@H]3C2)cc1`: the Percent Effect amounted to 1.47%.

For `Cc1ncsc1C(=O)NCCSCCCO`, the Percent Effect was -4.34%.

Consider `CC(C)c1n[nH]c(C2CN(C(=O)CCn3ccccc3=O)CCO2)n1` (stereo not given), for which the Percent Effect was -1.85%.

Take `Cn1ncc2c(=O)[nH]c(N3CCN(C(=O)c4ccsc4)CC3)nc21`: the Percent Effect worked out at 1.3%.

In the case of `COc1ccc(C2CC(=O)Nc3c2cnn3C)cc1` (stereo not given), the Percent Effect is -0.607%.
